Measured values from PubChem BioAssay (EPA / NIEHS).
Inconclusive results are not listed. Calls of active or inactive are those of the source. Rule for the calls, unless noted: active = hit-call score of the fitted dose curve at least 0.9, where 1 is the maximum; inactive = score below 0.9.

Experiments:
[1] = biological target: Myc proto-oncogene protein (Homo sapiens) (UniProt P01106); assay: ATG_Myc_CIS: Attagene CIS-FACTORIAL HepG2 Assay for human Myelocytomatosis (Myc) Proto-Oncogene Transcription Factor (AID 2282990); conditions: HepG2, Attagene cis-reporter transcription factor activity; actives raise or lower the signal
Summary of the method: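 After 24 h chemical treatment of HepG2 cells carrying multiplexed cis-regulated reporter constructs, reporter transcripts quantified by RT-PCR and capillary electrophoresis of fluorescent fragments. Gain or loss fitted against DMSO baseline.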

[2] = ATG_Oct_MLP_CIS: Attagene CIS-FACTORIAL HepG2 Assay for human Octamer-Binding Transcription Factor (Oct) (AID 2282993); conditions: HepG2 Attagene cis-factorial Oct reporter, mRNA; actives raise or lower the signal
Summary of the method: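 Using HepG2 cells bearing transfected cis-reporter constructs, mRNA induction was read after 24 h by fluorescent RT-PCR and capillary electrophoresis, with DMSO defining baseline for gain- or loss-of-signal fits.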

[3] = biological target: Cellular tumor antigen p53 (Homo sapiens) (UniProt P04637); assay: ATG_p53_CIS: Attagene CIS-FACTORIAL HepG2 Assay for human p53 Transcription Factor (AID 2282994); conditions: HepG2 p53 cis-element reporter, Attagene mRNA; actives raise or lower the signal
Summary of the method: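 HepG2 cells transiently transfected with multiplexed cis-regulated reporter transcription units read endogenous TF activity. After 24 h compound exposure, reporter mRNA was quantified by RT-PCR, fluorescent labelling, HpaI digestion and capillary electrophoresis; bidirectional fits versus DMSO baseline.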

[4] = BSK_3C_TissueFactor: BioMAP Diversity Plus: 3C Assay for Tissue Factor Biomarker Activity (AID 2282997); conditions: BioMAP 3C HUVEC, tissue factor biomarker readout; actives raise or lower the signal
Summary of the method: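 HUVEC were treated 24 h, then surface tissue factor measured by ELISA and fitted bidirectionally against DMSO. Parallel SRB total-protein staining assessed overt cytotoxicity at the same time point.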

[5] = BSK_3C_uPAR: BioMAP Diversity Plus: 3C Assay for Urokinase-type plasminogen activator receptor (uPAR) Biomarker Activity (AID 2282998); conditions: BioMAP 3C HUVEC, uPAR biomarker ELISA; actives raise or lower the signal
Summary of the method: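 In this endothelial cell-based assay, human umbilical vein primary cells were treated with chemicals and harvested at 24 h. uPAR was quantified using ELISA, with gains or losses fitted relative to DMSO controls.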

[6] = BSK_3C_VCAM1: BioMAP Diversity Plus: 3C Assay for Vascular cell adhesion molecule 1 (VCAM1) Biomarker Activity (AID 2282999); conditions: BioMAP 3C HUVEC, VCAM1 ELISA, cytokine-stimulated; actives raise or lower the signal
Summary of the method: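 Endothelial cells from human umbilical vein are treated with test chemical. At 24 h, VCAM-1 is measured by ELISA, and responses in either direction are fitted relative to DMSO.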

[7] = BSK_4H_Eotaxin3: BioMAP Diversity Plus: 4H Assay for Eotaxin 3 Biomarker Activity (AID 2283000); conditions: primary human endothelial cells (HUVEC); actives raise or lower the signal;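 note: CCL26 protein level quantified by ELISA in parallel with SRB cytotoxicity check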
Summary of the method: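 Eotaxin-3 (CCL26) levels were measured by ELISA in HUVEC primary cultures 24 h post-dosing. Gain or loss of signal was fitted in both directions, with DMSO serving as baseline and negative control.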

[8] = biological target: human Peroxisome Proliferator-activated Receptor delta (PPARd), PPARD (gene 5467) (UniProt Q03181); assay: ATG_PPARd_TRANS: Attagene TRANS-FACTORIAL HepG2 Assay for human Peroxisome Proliferator-activated Receptor delta (PPARd) (AID 2283002; active = hit-call score of the fitted dose curve at least 0.9, where 1 is the maximum)
Summary of the method: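 Read-out is induced reporter mRNA, quantified by RT-PCR with fluorescent labelling and capillary electrophoresis after 24 h dosing. Cells are HepG2 transiently carrying multiple GAL4-UAS reporter units driven by exogenous NR-GAL4 chimeras; DMSO serves as baseline.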

[9] = read-out: Intercellular Adhesion Molecule 1 (ICAM1), ICAM1 (gene 3383); assay: BSK_3C_ICAM1: BioMAP Diversity Plus: 3C Assay for Intercellular Adhesion Molecule 1 (ICAM1) Biomarker Activity (AID 2283003); conditions: primary human endothelial cells (HUVEC); actives raise or lower the signal
Summary of the method: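 Primary human umbilical vein endothelial cells in the BioMAP 3C system were exposed to chemicals for 24 h, then ICAM-1 was quantified by ELISA. Activity was fitted bidirectionally against the DMSO negative control baseline.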

[10] = BSK_3C_Proliferation: Cell Proliferation Assessment in the BioMAP Diversity Plus: 3C Assay (AID 2283006); conditions: primary human endothelial cells (HUVEC);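 for AC50: potency may reflect either rise or fall in cell number versus DMSO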
Summary of the method: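 Human umbilical vein endothelial cells were grown sub-confluent and exposed to chemical for 48 h, then fixed with 10% TCA and stained with 0.1% sulforhodamine B; absorbance at 560 nm gave relative cell number, fitted bidirectionally against DMSO baseline.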

[11] = biological target: Peroxisome proliferator-activated receptor gamma (Homo sapiens) (UniProt P37231); assay: ATG_PPARg_TRANS: Attagene TRANS-FACTORIAL HepG2 Assay for human Peroxisome Proliferator-activated Receptor-gamma (PPARg) (AID 2283007; active = hit-call score of the fitted dose curve at least 0.9, where 1 is the maximum)
Summary of the method: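 Endpoint reflects upward reporter mRNA change versus DMSO controls. Setup: transiently transfected HepG2, GAL4-UAS reporters driven by chimeric NR-Gal4, 24 h incubation, RT-PCR with capillary electrophoresis read-out.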

[12] = biological target: Nuclear receptor subfamily 1 group I member 2 (Homo sapiens) (UniProt O75469); assay: ATG_PXR_TRANS: Attagene TRANS-FACTORIAL HepG2 Assay for human Pregnane X Receptor (PXR) (AID 2283008; active = hit-call score of the fitted dose curve at least 0.9, where 1 is the maximum)
Summary of the method: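 HepG2 cells transiently transfected with multiple reporter units, here a PXR-GAL4 chimera driving a GAL4-UAS reporter; 24 h compound exposure. Reporter mRNA measured by RT-PCR, FAM labelling and capillary electrophoresis; gain of signal fitted against DMSO baseline.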

[13] = biological target: Nuclear respiratory factor 1 (Homo sapiens) (UniProt Q16656); assay: ATG_NRF1_CIS: Attagene CIS-FACTORIAL HepG2 Assay for human Nuclear Respiratory Factor 1 (NRF1) Orphan Gene (AID 2282987); conditions: HepG2 NRF1 cis-element reporter, Attagene multiplex; actives raise or lower the signal
Summary of the method: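 Using DMSO as baseline, gain- or loss-of-signal was fitted for reporter mRNA levels in HepG2 cells transiently transfected with cis-regulated reporter units. Samples were taken 24 h after dosing and read by RT-PCR with capillary electrophoresis.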

[14] = ATG_NFI_CIS: Attagene CIS-FACTORIAL HepG2 Assay for human Nuclear Factor I (NFI) (AID 2282989); conditions: HepG2 cis-regulatory reporter, NFI response element transcription; actives raise or lower the signal
Summary of the method: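 Transfected HepG2 liver cells, exposed 24 h, supplied total RNA for oligo(dT) reverse transcription and reporter-specific PCR. Labelled, HpaI-cut fragments were sized by capillary electrophoresis; DMSO set the baseline for bidirectional fitting.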

[15] = ATG_NF_kB_CIS: Attagene CIS-FACTORIAL HepG2 Assay for human Nuclear Factor Kappa B (NF-kB) (AID 2282991); conditions: HepG2 Attagene cis-factorial NF-kB reporter mRNA; actives raise or lower the signal
Summary of the method: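 Endpoint from a 52-component multiplexed HepG2 reporter panel: cis-regulated transcription units transiently transfected, 24 h dosing, reporter mRNA quantified by RT-PCR and capillary electrophoresis, scored as increase or decrease against DMSO.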

[16] = biological target: human Peroxisome Proliferator-activated Receptor alpha (PPARa), PPARA (gene 5465) (UniProt Q07869); assay: ATG_PPARa_TRANS: Attagene TRANS-FACTORIAL HepG2 Assay for human Peroxisome Proliferator-activated Receptor alpha (PPARa) (AID 2283001; active = hit-call score of the fitted dose curve at least 0.9, where 1 is the maximum)
Summary of the method: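 Reporter transcripts from GAL4-UAS units in transfected HepG2 were quantified 24 h after dosing. Detection used reverse transcription, PCR, fluorescent primer extension and capillary electrophoresis, with DMSO as baseline.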

[17] = ATG_NRF2_ARE_CIS: Attagene CIS-FACTORIAL HepG2 Assay for human Nuclear Factor Erythroid 2 Related Factor 2 (NFR2) response to Antioxidant Response Elements (ARE) (AID 2282992); conditions: HepG2 Attagene ARE/NRF2 reporter, transcription factor activity; actives raise or lower the signal
Summary of the method: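 HepG2 cells transiently transfected with multiplexed cis-regulated reporter transcription units measure endogenous transcription factor activity. Reporter mRNA at 24 h is quantified by RT-PCR, fluorescent labelling and capillary electrophoresis, with bidirectional fitting relative to DMSO.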

[18] = biological target: human Retinoic Acid Receptor beta (RARb), RARB (gene 5915) (UniProt P10826); assay: ATG_RARb_TRANS: Attagene TRANS-FACTORIAL HepG2 Assay for human Retinoic Acid Receptor beta (AID 2283004; active = hit-call score of the fitted dose curve at least 0.9, where 1 is the maximum)
Summary of the method: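 HepG2 cells were transiently transfected with GAL4-UAS reporter units that report activity of exogenous chimeric NR-Gal4 proteins, then exposed to compound for 24 h. Reporter mRNA was quantified by RT-PCR with capillary electrophoresis fluorescence, as gain of signal over DMSO.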

[19] = biological target: Retinoic acid receptor alpha (Homo sapiens) (UniProt P10276); assay: ATG_RARa_TRANS: Attagene TRANS-FACTORIAL HepG2 Assay for human Retinoic Acid Receptor alpha (RARa) (AID 2283005; active = hit-call score of the fitted dose curve at least 0.9, where 1 is the maximum)
Summary of the method: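 Reporter transcripts, measured by RT-PCR with fluorescent labeling and capillary electrophoresis after 24 h dosing, reflect activity of an exogenous human RARa–GAL4 fusion in transiently transfected HepG2. Fitted for increase relative to DMSO.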

[20] = biological target: human Retinoic Acid Receptor gamma (RARg), RARG (gene 5916) (UniProt P13631); assay: ATG_RARg_TRANS: Attagene TRANS-FACTORIAL HepG2 Assay for human Retinoic Acid Receptor gamma (RARg) (AID 2283009; active = hit-call score of the fitted dose curve at least 0.9, where 1 is the maximum)
Summary of the method: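 HepG2 cells transiently transfected with multiplexed reporter units expressing chimeric RARg-GAL4 and GAL4-UAS-driven reporters; 24 h compound exposure. Reporter mRNA quantified by RT-PCR with fluorescent labelling and capillary electrophoresis; gain-of-signal fitted relative to DMSO baseline.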

Measured: AC50

human Peroxisome Proliferator-activated Receptor delta (PPARd), PPARD (gene 5467), sequence (Q03181 whole entry, looked up, the tested form may be a part): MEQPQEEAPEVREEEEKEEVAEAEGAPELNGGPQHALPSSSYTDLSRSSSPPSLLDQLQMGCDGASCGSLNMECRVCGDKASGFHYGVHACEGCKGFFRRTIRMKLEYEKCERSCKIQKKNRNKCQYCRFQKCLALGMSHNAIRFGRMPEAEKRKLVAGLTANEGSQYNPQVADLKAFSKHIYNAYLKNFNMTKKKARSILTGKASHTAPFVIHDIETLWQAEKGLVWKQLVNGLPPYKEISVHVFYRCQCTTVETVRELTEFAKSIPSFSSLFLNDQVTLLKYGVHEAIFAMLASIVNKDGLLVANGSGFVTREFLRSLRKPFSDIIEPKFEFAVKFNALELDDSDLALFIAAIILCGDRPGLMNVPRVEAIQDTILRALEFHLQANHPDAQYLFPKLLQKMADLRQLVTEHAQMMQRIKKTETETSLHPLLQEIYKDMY
human Retinoic Acid Receptor beta (RARb), RARB (gene 5915), sequence (P10826 whole entry, looked up, the tested form may be a part): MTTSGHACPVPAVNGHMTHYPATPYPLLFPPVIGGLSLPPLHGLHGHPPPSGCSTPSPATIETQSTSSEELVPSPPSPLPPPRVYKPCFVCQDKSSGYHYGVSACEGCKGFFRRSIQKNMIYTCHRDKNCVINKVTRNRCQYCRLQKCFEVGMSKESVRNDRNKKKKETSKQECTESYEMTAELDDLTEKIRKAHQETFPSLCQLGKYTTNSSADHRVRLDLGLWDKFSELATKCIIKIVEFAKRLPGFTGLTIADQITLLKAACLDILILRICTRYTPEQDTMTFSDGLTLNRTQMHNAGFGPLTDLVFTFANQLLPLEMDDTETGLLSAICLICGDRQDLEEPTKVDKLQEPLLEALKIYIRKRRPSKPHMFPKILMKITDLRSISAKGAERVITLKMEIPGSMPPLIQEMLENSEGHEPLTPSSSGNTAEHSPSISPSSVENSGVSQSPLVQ
Nuclear respiratory factor 1 (Homo sapiens), sequence (Q16656 whole entry, looked up): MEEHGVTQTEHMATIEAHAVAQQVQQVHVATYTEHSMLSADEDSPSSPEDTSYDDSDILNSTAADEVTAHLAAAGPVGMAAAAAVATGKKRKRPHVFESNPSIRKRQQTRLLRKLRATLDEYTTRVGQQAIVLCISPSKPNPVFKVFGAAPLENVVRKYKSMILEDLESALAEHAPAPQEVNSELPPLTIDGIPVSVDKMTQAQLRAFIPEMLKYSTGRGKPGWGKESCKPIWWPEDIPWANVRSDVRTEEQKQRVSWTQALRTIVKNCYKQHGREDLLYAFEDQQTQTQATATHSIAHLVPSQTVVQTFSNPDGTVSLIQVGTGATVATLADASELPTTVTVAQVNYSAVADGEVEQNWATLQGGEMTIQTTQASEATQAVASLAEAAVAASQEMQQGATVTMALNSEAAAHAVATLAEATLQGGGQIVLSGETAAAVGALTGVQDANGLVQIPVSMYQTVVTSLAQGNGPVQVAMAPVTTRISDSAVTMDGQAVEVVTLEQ
Retinoic acid receptor alpha (Homo sapiens), sequence (P10276 whole entry, looked up, the tested form may be a part): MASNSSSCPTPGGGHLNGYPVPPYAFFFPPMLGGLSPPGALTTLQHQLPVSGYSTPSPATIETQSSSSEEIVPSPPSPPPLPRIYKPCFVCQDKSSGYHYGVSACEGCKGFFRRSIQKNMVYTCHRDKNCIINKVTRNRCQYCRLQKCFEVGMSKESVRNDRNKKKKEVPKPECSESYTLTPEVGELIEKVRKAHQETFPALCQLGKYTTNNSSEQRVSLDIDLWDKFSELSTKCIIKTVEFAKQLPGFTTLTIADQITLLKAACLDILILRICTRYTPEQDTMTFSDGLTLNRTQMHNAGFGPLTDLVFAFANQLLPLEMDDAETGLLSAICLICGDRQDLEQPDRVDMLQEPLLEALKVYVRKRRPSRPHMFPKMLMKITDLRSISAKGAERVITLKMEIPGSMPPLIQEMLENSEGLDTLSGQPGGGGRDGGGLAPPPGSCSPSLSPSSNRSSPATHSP
human Peroxisome Proliferator-activated Receptor alpha (PPARa), PPARA (gene 5465), sequence (Q07869 whole entry, looked up, the tested form may be a part): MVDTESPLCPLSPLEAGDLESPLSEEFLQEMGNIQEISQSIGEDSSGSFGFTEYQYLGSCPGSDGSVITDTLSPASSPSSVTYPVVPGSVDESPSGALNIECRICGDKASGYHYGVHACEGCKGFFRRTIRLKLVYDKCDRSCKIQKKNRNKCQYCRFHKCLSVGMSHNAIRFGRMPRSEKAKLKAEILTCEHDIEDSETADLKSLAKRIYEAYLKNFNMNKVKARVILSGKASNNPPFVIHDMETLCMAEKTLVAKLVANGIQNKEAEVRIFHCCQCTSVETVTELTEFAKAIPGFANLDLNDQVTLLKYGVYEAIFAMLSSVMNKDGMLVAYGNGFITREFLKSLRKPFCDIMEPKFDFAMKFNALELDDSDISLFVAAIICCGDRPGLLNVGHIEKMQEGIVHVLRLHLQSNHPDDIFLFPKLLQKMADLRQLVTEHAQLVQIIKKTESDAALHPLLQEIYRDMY
Peroxisome proliferator-activated receptor gamma (Homo sapiens), sequence (P37231 whole entry, looked up, the tested form may be a part): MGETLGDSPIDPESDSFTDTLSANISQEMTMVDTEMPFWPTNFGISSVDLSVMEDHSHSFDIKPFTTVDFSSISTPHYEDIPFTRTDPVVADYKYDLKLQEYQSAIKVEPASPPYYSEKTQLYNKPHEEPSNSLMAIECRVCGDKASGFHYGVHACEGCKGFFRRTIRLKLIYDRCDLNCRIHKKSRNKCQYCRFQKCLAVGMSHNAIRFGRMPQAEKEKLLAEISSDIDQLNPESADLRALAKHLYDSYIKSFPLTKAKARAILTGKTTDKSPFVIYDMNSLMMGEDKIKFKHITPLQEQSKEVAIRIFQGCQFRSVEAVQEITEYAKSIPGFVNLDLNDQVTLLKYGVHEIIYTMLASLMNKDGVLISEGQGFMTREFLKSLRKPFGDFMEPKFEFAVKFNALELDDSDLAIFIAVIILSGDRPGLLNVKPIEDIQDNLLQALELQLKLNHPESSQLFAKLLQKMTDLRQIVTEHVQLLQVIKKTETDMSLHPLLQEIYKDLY
human Retinoic Acid Receptor gamma (RARg), RARG (gene 5916), sequence (P13631 whole entry, looked up, the tested form may be a part): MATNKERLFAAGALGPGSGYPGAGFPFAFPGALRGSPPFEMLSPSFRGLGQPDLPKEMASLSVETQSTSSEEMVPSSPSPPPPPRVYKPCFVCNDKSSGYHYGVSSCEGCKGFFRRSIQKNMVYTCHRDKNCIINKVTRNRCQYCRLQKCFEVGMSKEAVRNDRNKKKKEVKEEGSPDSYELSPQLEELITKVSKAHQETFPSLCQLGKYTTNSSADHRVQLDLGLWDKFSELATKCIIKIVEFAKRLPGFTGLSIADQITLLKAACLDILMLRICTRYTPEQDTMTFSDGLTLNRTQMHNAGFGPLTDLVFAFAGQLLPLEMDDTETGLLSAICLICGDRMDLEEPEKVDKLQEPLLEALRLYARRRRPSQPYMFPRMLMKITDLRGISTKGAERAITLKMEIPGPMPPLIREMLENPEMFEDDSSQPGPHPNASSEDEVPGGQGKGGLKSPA
Cellular tumor antigen p53 (Homo sapiens), sequence (P04637 whole entry, looked up): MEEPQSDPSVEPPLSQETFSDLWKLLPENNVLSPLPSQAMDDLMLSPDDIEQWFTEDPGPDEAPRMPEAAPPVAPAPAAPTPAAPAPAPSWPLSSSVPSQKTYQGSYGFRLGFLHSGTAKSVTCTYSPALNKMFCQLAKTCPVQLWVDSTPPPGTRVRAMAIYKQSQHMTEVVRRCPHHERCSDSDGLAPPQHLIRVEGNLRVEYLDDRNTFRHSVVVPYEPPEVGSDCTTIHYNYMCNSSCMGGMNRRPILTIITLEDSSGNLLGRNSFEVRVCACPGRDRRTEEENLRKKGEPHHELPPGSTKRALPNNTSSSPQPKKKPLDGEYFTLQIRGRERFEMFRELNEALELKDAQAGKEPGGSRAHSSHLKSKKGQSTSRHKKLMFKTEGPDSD
Nuclear receptor subfamily 1 group I member 2 (Homo sapiens), sequence (O75469 whole entry, looked up, the tested form may be a part): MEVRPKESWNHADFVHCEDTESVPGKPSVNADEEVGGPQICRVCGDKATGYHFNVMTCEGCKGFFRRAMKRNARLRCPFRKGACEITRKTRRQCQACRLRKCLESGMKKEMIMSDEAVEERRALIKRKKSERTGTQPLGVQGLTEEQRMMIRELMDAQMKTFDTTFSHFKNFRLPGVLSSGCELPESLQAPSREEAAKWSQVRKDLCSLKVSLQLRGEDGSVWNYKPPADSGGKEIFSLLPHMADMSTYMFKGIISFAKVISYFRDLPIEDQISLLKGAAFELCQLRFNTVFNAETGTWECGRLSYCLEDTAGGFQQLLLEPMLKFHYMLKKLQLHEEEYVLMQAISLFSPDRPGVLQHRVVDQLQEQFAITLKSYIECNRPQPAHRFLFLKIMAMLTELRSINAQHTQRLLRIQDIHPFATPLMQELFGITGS
Myc proto-oncogene protein (Homo sapiens), sequence (P01106 whole entry, looked up, the tested form may be a part): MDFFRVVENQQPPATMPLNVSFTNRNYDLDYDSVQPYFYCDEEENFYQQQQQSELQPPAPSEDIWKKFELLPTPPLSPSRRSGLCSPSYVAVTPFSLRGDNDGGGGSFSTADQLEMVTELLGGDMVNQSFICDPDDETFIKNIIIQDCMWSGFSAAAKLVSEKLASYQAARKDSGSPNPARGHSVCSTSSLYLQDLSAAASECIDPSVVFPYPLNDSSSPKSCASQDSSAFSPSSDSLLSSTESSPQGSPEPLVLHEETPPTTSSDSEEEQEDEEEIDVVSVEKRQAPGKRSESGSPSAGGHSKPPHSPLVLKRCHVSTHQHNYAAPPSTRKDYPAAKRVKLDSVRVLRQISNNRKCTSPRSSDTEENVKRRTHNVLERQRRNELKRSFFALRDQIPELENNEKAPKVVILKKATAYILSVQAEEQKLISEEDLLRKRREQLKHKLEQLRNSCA

O=C1CN(N=Cc2ccc([N+](=O)[O-])o2)C(=O)N1
active: [10] 13.6 µM
not listed: [13] | [14] | [15] | [16] | [17] | [18] | [19] | [20]
inactive: all other assays above

CCCCN1C(=O)[C@@H]([C@H](O)C2CCCCC2)NC(=O)C12CCN(Cc1ccc(Oc3ccc(C(=O)O)cc3)cc1)CC2
active: [15] 53.4 µM | [3] 93.5 µM | [5] 26.7 µM | [10] 28.2 µM
not listed: [1] | [17] | [18] | [19] | [20]
inactive: all other assays above

O=C(O)[C@H](O)[C@@H](O)C(=O)O
not listed: [1] | [3] | [12] | [16] | [18] | [19] | [20]
inactive: all other assays above

NC(=O)N(O)[C@@H]1COc2cc(OCc3ccccc3)ccc21
not listed: [1] | [3] | [8] | [17] | [19] | [20]
inactive: all other assays above

O=C(N[C@H](CO)[C@H](O)c1ccc([N+](=O)[O-])cc1)C(Cl)Cl
inactive: [13] | [14] | [15] | [2] | [3] | [16] | [8] | [11] | [12]

OCCC(F)(F)C(F)(F)C(F)(F)C(F)(F)F
not listed: [1] | [17]
inactive: all other assays above

CCCC(CCC)C(=O)O
not listed: [1] | [3] | [8] | [11] | [18] | [19] | [20]
inactive: all other assays above

Cc1nccn1-c1ccc(Sc2cccc(C3(C(N)=O)CCOCC3)c2)cc1
active: [14] 2.39 µM | [2] 3.22 µM | [4] 8.83 µM | [10] 11.1 µM | [11] 1.85 µM
not listed: [1] | [3] | [17]
inactive: all other assays above

CC[C@H](C)C(=O)O[C@H]1C[C@H](O)C=C2C=C[C@H](C)[C@H](CC[C@@H](O)C[C@@H](O)CC(=O)O)[C@H]21
not listed: [1] | [3] | [8] | [11] | [12] | [16] | [18] | [19]
inactive: all other assays above
